In PubChem BioAssay AID1159580 (chemical genetic matrix, 2015):
Hit rate of the full screen: of about 5,500 compounds, about 2,000 (36%) were called active. Not shown: some 18% with an inconclusive outcome. Rule as the data show it: active = normalized growth mostly below about 0.91 (no sharp cut-off); inconclusive = no clear call, values can overlap the other calls; inactive = mostly above about 0.92. The list shows a part of the results.

Assay: chemical genetic growth profiling, strain panel (AID 1159580);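 also: tested at 20 µM; growth read once vehicle control cultures reached saturation at 30 °C; 1 = growth at the plate median or of vehicle wells; lower values mean less growth of the strain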
Conditions: growth OD

Measured: normalized growth

CC1=C2[C@](C)(C=CC1=O)C[C@H](O)[C@H]1[C@H](C)C(=O)O[C@]21C
inactive: S. cerevisiae deletion strains, locus YAL013W, strain DEP1, active compounds read low 1.01 | S. cerevisiae deletion strains, locus YBR021W, strain FUR4, active compounds read low 1 | S. cerevisiae deletion strains, locus YBR229C, strain ROT2, active compounds read low 1.01 | S. cerevisiae deletion strains, locus YCL029C, strain bik1, active compounds read low 1.03 | S. cerevisiae deletion strains, locus YDL035C, strain GPR1, active compounds read low 1.02 | S. cerevisiae deletion strains, locus YDL074C, strain BRE1, active compounds read low 1.01 | S. cerevisiae deletion strains, locus YDL101C, strain DUN1, active compounds read low 1.02 | S. cerevisiae deletion strains, locus YDL134C, strain PPH21, active compounds read low 1.01 | S. cerevisiae deletion strains, locus YDL185W, strain tfp1, active compounds read low 1.03 | S. cerevisiae deletion strains, locus YDL192W, strain arf1, active compounds read low 1.04 | S. cerevisiae deletion strains, locus YDR101C, strain arx1, active compounds read low 1.01 | S. cerevisiae deletion strains, locus YDR150W, strain NUM1, active compounds read low 1.01 | S. cerevisiae deletion strains, locus YDR162C, strain NBP2, active compounds read low 1.03 | S. cerevisiae deletion strains, locus YDR318W, strain mcm21, active compounds read low 1.03 | S. cerevisiae deletion strains, locus YDR388W, active compounds read low 1.02 | S. cerevisiae deletion strains, locus YDR502C, strain sam2, active compounds read low 1.03 | S. cerevisiae deletion strains, locus YEL061C, strain CIN8, active compounds read low 1.01 | S. cerevisiae deletion strains, locus YER110C, active compounds read low 1.03 | S. cerevisiae deletion strains, locus YER155C, strain BEM2, active compounds read low 1.01 | S. cerevisiae deletion strains, locus YER167W, strain BCK2, active compounds read low 1.02 | S. cerevisiae deletion strains, locus YGL078C, strain dbp3, active compounds read low 1.04 | S. cerevisiae deletion strains, locus YGL086W, strain mad1, active compounds read low 1.02 | S. cerevisiae deletion strains, locus YGL248W, strain PDE1, active compounds read low 1.01 | S. cerevisiae deletion strains, locus YGR078C, strain PAC10, active compounds read low 1.01 | S. cerevisiae deletion strains, locus YGR135W, strain pre9, active compounds read low 1.01 | S. cerevisiae deletion strains, locus YGR229C, strain SMI1, active compounds read low 1.01 | S. cerevisiae deletion strains, locus YGR252W, strain gcn5, active compounds read low 1.07 | S. cerevisiae deletion strains, locus YHR030C, strain SLT2, active compounds read low 1.01 | S. cerevisiae deletion strains, locus YHR079C, strain IRE1 (second series), active compounds read low 1.03 | S. cerevisiae deletion strains, locus YHR094C, strain hxt1, active compounds read low 1.03 | S. cerevisiae deletion strains, locus YHR129C, strain ARP1, active compounds read low 1.01 | S. cerevisiae deletion strains, locus YHR200W, strain rpn10, active compounds read low 1.03 | S. cerevisiae deletion strains, locus YIL066C, strain RNR3, active compounds read low 1.03 | S. cerevisiae deletion strains, locus YIL073C, strain SPO22, active compounds read low 1.1 | S. cerevisiae deletion strains, locus YIL125W, strain kgd1, active compounds read low 1.03 | S. cerevisiae deletion strains, locus YIR030C, strain dcg1, active compounds read low 1.02 | S. cerevisiae deletion strains, locus YJL095W, strain BCK1, active compounds read low 1.01 | S. cerevisiae deletion strains, locus YJL134W, strain LCB3, active compounds read low 1 | S. cerevisiae deletion strains, locus YJL168C, strain set2, active compounds read low 1.03 | S. cerevisiae deletion strains, locus YJL187C, strain SWE1 (second series), active compounds read low 1.01 | S. cerevisiae deletion strains, locus YJR043C, strain POL32, active compounds read low 1.02 | S. cerevisiae deletion strains, locus YJR075W, strain HOC1, active compounds read low 1.02 | S. cerevisiae deletion strains, locus YKL009W, strain mrt4, active compounds read low 1.04 | S. cerevisiae deletion strains, locus YKL068W, active compounds read low 1.04 | S. cerevisiae deletion strains, locus YKL085W, strain MDH1 (second series), active compounds read low 1.02 | S. cerevisiae deletion strains, locus YKL085W, strain MDH1, active compounds read low 1.02 | S. cerevisiae deletion strains, locus YKL190W, strain CNB1, active compounds read low 1.01 | S. cerevisiae deletion strains, locus YKR001C, strain vps1, active compounds read low 1.03 | S. cerevisiae deletion strains, locus YLR039C, strain RIC1, active compounds read low 1.07 | S. cerevisiae deletion strains, locus YLR058C, strain SHM2, active compounds read low 1.02 | S. cerevisiae deletion strains, locus YLR102C, strain apc9, active compounds read low 1.02 | S. cerevisiae deletion strains, locus YLR262C, strain YPT6, active compounds read low 1.05 | S. cerevisiae deletion strains, locus YLR268W, strain sec22, active compounds read low 1.02 | S. cerevisiae deletion strains, locus YLR330W, strain CHS5, active compounds read low 1.01 | S. cerevisiae deletion strains, locus YLR342W, strain FKS1 (second series), active compounds read low 1.02 | S. cerevisiae deletion strains, locus YLR371W, strain rom2, active compounds read low 1.03 | S. cerevisiae deletion strains, locus YLR418C, strain cdc73, active compounds read low 1.04 | S. cerevisiae deletion strains, locus YML016C, strain PPZ1, active compounds read low 1.01 | S. cerevisiae deletion strains, locus YML032C, strain rad52, active compounds read low 1.05 | S. cerevisiae deletion strains, locus YML124C, strain tub3, active compounds read low 1.03 | S. cerevisiae deletion strains, locus YMR078C, strain ctf18, active compounds read low 1.04 | S. cerevisiae deletion strains, locus YMR223W, strain ubp8, active compounds read low 1.04 | S. cerevisiae deletion strains, locus YMR263W, strain SAP30, active compounds read low 1 | S. cerevisiae deletion strains, locus YMR307W, strain GAS1, active compounds read low 1.08 | S. cerevisiae deletion strains, locus YNL067W, strain RPL9B, active compounds read low 1.01 | S. cerevisiae deletion strains, locus YNL128W, strain TEP1, active compounds read low 1.02 | S. cerevisiae deletion strains, locus YNL153C, strain GIM3, active compounds read low 0.999 | S. cerevisiae deletion strains, locus YNL233W, strain BNI4, active compounds read low 1.01 | S. cerevisiae deletion strains, locus YNL250W, strain rad50, active compounds read low 1.06 | S. cerevisiae deletion strains, locus YNL271C, strain bni1, active compounds read low 1.03 | S. cerevisiae deletion strains, locus YNL298W, strain CLA4, active compounds read low 1.03 | S. cerevisiae deletion strains, locus YNL307C, strain MCK1, active compounds read low 1.04 | S. cerevisiae deletion strains, locus YNL322C, strain KRE1, active compounds read low 1.02 | S. cerevisiae deletion strains, locus YNR052C, strain pop2, active compounds read low 1.04 | S. cerevisiae deletion strains, locus YOL006C, strain TOP1, active compounds read low 1.03 | S. cerevisiae deletion strains, locus YOL012C, strain htz1 0.937 | S. cerevisiae deletion strains, locus YOL147C, strain pex11, active compounds read low 1.03 | S. cerevisiae deletion strains, locus YOR061W, strain CKA2, active compounds read low 1.01 | S. cerevisiae deletion strains, locus YOR069W, strain VPS5, active compounds read low 1 | S. cerevisiae deletion strains, locus YOR136W, strain idh2, active compounds read low 1.03 | S. cerevisiae deletion strains, locus YOR144C, strain elg1, active compounds read low 1.02 | S. cerevisiae deletion strains, locus YOR184W, strain ser1, active compounds read low 1.04 | S. cerevisiae deletion strains, locus YOR316C, strain cot1, active compounds read low 1.02 | S. cerevisiae deletion strains, locus YPL055C, strain LGE1, active compounds read low 1.03 | S. cerevisiae deletion strains, locus YPL241C, strain CIN2, active compounds read low 1.01 | S. cerevisiae deletion strains, locus YPR119W, strain clb2, active compounds read low 1.03 | S. cerevisiae deletion strains, locus YPR141C, strain kar3, active compounds read low 1.04 | S. cerevisiae deletion strains, locus YPR163C, strain tif3, active compounds read low 1.02 | S. cerevisiae deletion strains, locus YPR167C, strain met16, active compounds read low 1.02 | S. cerevisiae deletion strains, strain wtn01, active compounds read low 1 | S. cerevisiae strains, strain wild type, active compounds read low 1.02
